This is an account of results in PubChem BioAssay (Tox21).

Each structure is given as a SMILES string. Values joined by “and” are separate entries in the source; they are usually repeats but may differ in a detail not shown here. Equal entries are not always repeated. Records with an inconclusive call do not appear. Where a call stands in place of a potency, no number is given. The source holds several records for some structures; these can differ, active in one and inactive in another. Active and inactive are the calls of the source. Calls follow the shape of the dose curve; as a rule, active = well fitted cell-killing curve with a large enough effect in the repeat runs; inconclusive = weak or mixed curves, or effect the other way; inactive = no such curve, though single readings can be large or run the other way.
Potency is read from the fitted curve at half-maximal effect.

This assay in a line: qHTS assay to identify small molecule antagonists of the retinoid-related orphan receptor gamma (ROR-gamma) signaling pathway - cell viability counter screen (AID 1159520). Also: nearly all actives have a fitted effect of over 50% in size. Conditions: Tet-on RORgamma CHO cells viability, ATP luminescence, 16 h; series mostly up to 92.4 µM. The text has this:
U.S. Tox21 Program National Center for Advancing Translational Sciences [NCATS] NIH Chemical Genomics Center [NCGC] U.S. Environmental Protection Agency [EPA] National Institutes of Environmental Health Sciences [NIEHS] National Toxicology Program [NTP] U.S. Food and Drug Administration [FDA] Tox21 Assay Overview: Nuclear steroid hormone receptors are involved in many biological processes including inflammatory responses, cell proliferation, and apoptosis. Environmental factors or compounds disrupting these nuclear receptor pathways and gene expression may promote susceptibility to immunotoxicants and autoimmune diseases. One important group of these expression factors are the retinoid-related orphan receptors. To assess compounds that may interfere with the retinoid-related orphan receptor gamma (ROR-gamma) transcription factor, a cell-based luciferase assay was used. The CHO cell-based assay utilizes a TET-inducible ROR expression factor and ROR response element-LUC reporter gene. Reporter gene activity was induced using Doxycycline Hyclate and measured after 16 hr incubation. Tet-on ROR gamma CHO cells were used to screen against the Tox21 10K compound library for cytotoxicity by measuring the viability of the cells based on the quantitation of the ATP.
Tox21 Assay Protocol Summary: Tet-on ROR gamma CHO cells were dispensed at 1,000 cells in 4 uL of culture medium per well into white wall/solid bottom 1536-well plates using a Multidrop Combi (Thermo Scientific, Waltham, MA) dispenser. Following incubation at 37 C and 5% CO2 for 4 hr, 23 nL of compounds dissolved in DMSO, positive controls or DMSO only were transferred by a Pintool station (Kalypsys, San Diego, CA) and after 2 hr incubation at 37 C, one ul of 1 uM (final concentration) of Doxycycline Hyclate was added to all the wells by using a Flying Reagent Dispenser (FRD) (Aurora Discovery, San Diego, CA). After 16 hr incubation at 37 C and 5% CO2, 5 uL of CellTiter-Glo reagent (Promega Corporation, Madison, WI) was added to each assay plate using FRD. After 30 min incubation at room temperature, luminescence was quantified on a ViewLux plate reader (Perkin Elmer, Waltham, MA).
A general note: qHTS replaces the single test concentration by a dilution series.
As for `CCCCn1cc[n+](C)c1C`, the Potency result is “inactive”. The result for `OCCOc1ccccc1` reads “inactive”; that for `CCCC[n+]1ccc(C)cc1`, “inactive and 60.8 µM (active)”. The same measure for `CN(C)[C@@H]1C(=O)C(C(N)=O)=C(O)[C@@]2(O)C(=O)C3=C(O)c4c(O)cccc4[C@@](C)(O)[C@H]3[C@H](O)[C@@H]12`: “inactive”; for `O=C(O)c1nc(Cl)ccc1Cl`: “inactive”. The same measure for `CC(=O)[O][Hg][c]1ccccc1`: 304 nM (active) and 969 nM (active) and 422 nM (active); for `CC[N+]1(C)CCCC1`: “inactive”; for `O=P1(N(CCCl)CCCl)NCCCO1` (stereo not given): “inactive”. Take `Oc1ccccc1-c1ccccc1`: the Potency entry is “inactive”.

For the compound `CCC(=O)C(CC(C)N(C)C)(c1ccccc1)c1ccccc1` (stereo not given), the Potency result is “inactive”. The same measure for `CC[N+](CC)(CC)CC`: “inactive”; for `N#CS`: “inactive”. The same measure for `CCCC[N+]1(C)CCCCC1`: “inactive”; for `Cc1cc(Cl)ccc1OCC(=O)O`: “inactive”; for `CCCC[n+]1ccccc1C`: “inactive”. In the case of `CNC`, the Potency result was “inactive”.

Take `COc1ccccc1N`: the Potency result is “inactive”. As for `CCCCn1cc[n+](C)c1`, the Potency entry is “inactive”. For the compound `CCCC[N+]1(C)CCCC1`, the Potency result was “inactive”. Turning to `O=C(O)CCl`, the Potency result is “inactive”.

As for `CCC[N+]1(C)CCCC1`, the Potency entry is “inactive”.

Take `CCCCCCCCn1cc[n+](C)c1`: the Potency entry is “inactive”. The result for `CCCn1cc[n+](C)c1` reads “inactive”; that for `O=c1[nH]c(=O)n(Cl)c(=O)n1Cl`, “inactive”. For `O=S(=O)(O)O`, the Potency result is “inactive”. The result for `CCCC[n+]1cccc(C)c1` reads “inactive”. Take `Cc1cc(Cl)ccc1N`: the Potency result was “inactive”. On to `Cc1cc(-c2ccc(N)c(C)c2)ccc1N`, for which the Potency result is “inactive”. Take `CC(Cl)(Cl)C(=O)O`: the Potency entry was “inactive”. As to `COP(=O)(OC)C(O)C(Cl)(Cl)Cl` (stereo not given), the Potency entry was “inactive”. The same measure for `CCOP(=S)(OCC)Oc1ccc2c(C)c(Cl)c(=O)oc2c1`: “inactive”. Take `CCCCCCCCCCCC(=O)O`: the Potency result was “inactive”. In the case of `C[N+](C)(C)Cc1ccccc1`, the Potency result is “inactive”. In the case of `O=[N+]([O-])c1ccccc1O`, the Potency entry was “inactive”. The same measure for `Oc1cccc2cccnc12`: 3.44 µM (active) and inactive; for `Nc1ccc(Cl)cc1`: “inactive”; for `Nc1ccc(-c2ccc(N)c(Cl)c2)cc1Cl`: “inactive and 48.6 µM (active)”. As for `COP(=O)(OC)OC=C(Cl)Cl`, the Potency entry was “inactive”. For `Nc1ccccc1`, the Potency entry is “inactive”. The same measure for `O=c1nc(O)n(Cl)c(=O)n1Cl`: “inactive”.
